# Test results published in PubChem BioAssay.
# Where “and” joins values, the source holds several entries; their conditions need not be identical. Identical values can stand only once. Inconclusive results are not listed. For some of these results: Entries with a potency or affinity are not part of this list. Calls of active or inactive are those of the source.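 How the source made its calls, unless noted: active means at least 20% inhibition of 6-phosphogluconate dehydrogenase activity; inactive means the rest.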
# How the values were obtained:
# [1] = target: 6-phosphogluconate dehydrogenase, decarboxylating (Homo sapiens) (UniProt P52209); experiment: inhibition of human phosphogluconate dehydrogenase – biochemical, recombinant enzyme, NADPH absorbance, primary screen (AID 1159550); conditions: recombinant 6PGD, NADPH absorbance 341 nm; at 10 µM; stronger effect = higher value
# [2] = target: Mitogen-activated protein kinase 7 (Homo sapiens) (UniProt Q13164); experiment: Gal4-ERK5 driven luciferase induction – cell-based, HTS, primary screen (AID 1508626;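 active means luciferase signal above three times the same-plate solvent-only control wells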;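 further: luciferase driven by Gal4-ERK5 fusion binding five Gal4 sites before minimal TATA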); conditions: HeLa Gal4-ERK5 transactivation, 18 h, at 5 µM, stronger effect = higher value
# [3] = target: NAD(+) hydrolase SARM1 (Homo sapiens) (UniProt Q6SZW1); experiment: blocking NAD cleavage by SARM1 SAM-TIR – cell lysate, NAD-Glo luminescence (AID 1508614;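 active means compound whose remaining NAD level is above about 45 nM, limit read from the data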); conditions: SAM-TIR HEK293T lysate NADase, at 1 µM, stronger effect = higher value
# [4] = compounds altering circadian rhythm period length – cell-based, LOPAC library, luminescence reporter (AID 2774; call rule not given here;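 further: values are relative to mean of DMSO wells on each plate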); conditions: circadian reporter cells, at 7 µM, actives lie on both sides
# [5] = viability loss with induced miR-34 in A549 – imaging, A549 dox-inducible miR-34, nuclei and caspase counts, primary screen (AID 1347080;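 active means compounds whose cell count with miR-34 switched on is under 0.7 times the count with it off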); conditions: A549 miR-34 inducible, Hoechst nuclei count, 48 h
# [6] = galactose survival enhancers in mitochondrial complex I cybrids – cell-based, galactose medium, ATP luminescence, primary screen (AID 1645843;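 active means z-score of at least 1.8 in each of two replicates, scored against plate mean and spread of sample wells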;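 further: positive z means more ATP and so rescue of galactose-driven cybrid death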); conditions: complex I mutant cybrid cells, 72 h, stronger effect = higher value
# [7] = P. berghei load reduction in hepatocytes – cell-based, HepG2, luciferase luminescence, HepG2 viability, primary screen (AID 624349; in the data active means parasite load remaining mostly below about 12%, no sharp cut-off; inactive means mostly above about 10%;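 further: 100% = mean of DMSO negative control wells on the same plate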); conditions: P. berghei liver stage in HepG2, luciferase luminescence, concentration not given here; parasite load remaining: stronger effect = lower value; viability: measured here: HepG2 viability without parasites
# [8] = blockers of polyQ-driven CASP3 activation – cell-based (AID 1583); conditions: polyglutamine-induced caspase-3 activation, cell assay; stronger effect = higher value;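 tested at 10 µM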
# [9] = yeast 75Q aggregation reduction – 75Q-TubU reporter (AID 1593); conditions: Yeast 75Q polyglutamine aggregation reporter
# [10] = restoration of touch response, mutant HTT neurons – whole organism, C. elegans mechanosensory neurons, N-terminal huntingtin (AID 1599); conditions: C. elegans polyQ-huntingtin mechanosensory neurons, stronger effect = higher value
# [11] = blockers of cytochrome c efflux from mitochondria – biochemical, purified mitochondria (AID 1603); conditions: stronger effect = lower value;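 further: mouse liver mitochondria challenged with calcium chloride; signal normalized to the plate average as 100%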
# [12] = polyglutamine aggregate formation blockers (AID 1604); conditions: polyglutamine-induced protein aggregation inhibition assay; stronger effect = higher value; tested at 2.5 µM
# [13] = glutamate transport activators, MN-1 cells, MN-1 cell line (AID 1612); conditions: MN-1 motor neuron cells, stronger effect = higher value;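 further: tested at 1 µM final; 0% = mean of DMSO vehicle wells on each plate; positive means more glutamate uptake than control and negative means less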
# [14] = GFP-Q80 aggregate reduction, neuronal-like cells, cell-based, NGF-treated PC12, GFPQ80 (AID 1614); conditions: PC12 NGF-treated GFP-polyQ80 inclusion reduction;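 further: lower means fewer inclusions and 0 means no inclusions at all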
# [15] = 75Q-TubH aggregate inhibition, S. cerevisiae, yeast (AID 1616); conditions: S. cerevisiae 75Q-TubH polyglutamine aggregation suppression; stronger effect = higher value
# [16] = compounds altering viability of human ES cells (AID 493140; call rule not given here;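 further: cells exposed to compounds for four days before counting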); conditions: human embryonic stem cell survival screen; stronger effect = higher value
# [17] = MELAS cybrid and Rieske KO viability enhancers – cell-based, MELAS cybrids, Rieske KO mouse fibroblasts, CellTiter-Glo, primary screen (AID 1508586;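 active means mean z-score across replicates of 1.96 or higher in either the MELAS or the Rieske mutant cell line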;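 further: z relative to plate mean and SD of compound and empty wells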); conditions: low glucose
# [18] = target: ATP-dependent translocase ABCB1 (Homo sapiens) (UniProt P08183); experiment: P-glycoprotein substrate transport blockade – cell-based (AID 377; in the data active means fluorescence slope change above about 50%); conditions: MDR1-expressing cells, fluorescent substrate accumulation slope; stronger effect = higher value; concentration not given here
# [19] = stronger effect = lower value, cell number ratio, induced over uninduced
# [20] = measured here: relative caspase fold change +Dox/-Dox
# [21] = measured here: total cells with miR-34 induction, stronger effect = lower value
# [22] = measured here: total cells without miR-34 induction
# [23] = MELAS cybrid survival, CellTiter-Glo 48 h, stronger effect = higher value
# [24] = Rieske KO mouse fibroblast survival, CellTiter-Glo 72 h
# Chain of 6-phosphogluconate dehydrogenase, decarboxylating (Homo sapiens) (P52209 whole entry, looked up, the tested form may be a part): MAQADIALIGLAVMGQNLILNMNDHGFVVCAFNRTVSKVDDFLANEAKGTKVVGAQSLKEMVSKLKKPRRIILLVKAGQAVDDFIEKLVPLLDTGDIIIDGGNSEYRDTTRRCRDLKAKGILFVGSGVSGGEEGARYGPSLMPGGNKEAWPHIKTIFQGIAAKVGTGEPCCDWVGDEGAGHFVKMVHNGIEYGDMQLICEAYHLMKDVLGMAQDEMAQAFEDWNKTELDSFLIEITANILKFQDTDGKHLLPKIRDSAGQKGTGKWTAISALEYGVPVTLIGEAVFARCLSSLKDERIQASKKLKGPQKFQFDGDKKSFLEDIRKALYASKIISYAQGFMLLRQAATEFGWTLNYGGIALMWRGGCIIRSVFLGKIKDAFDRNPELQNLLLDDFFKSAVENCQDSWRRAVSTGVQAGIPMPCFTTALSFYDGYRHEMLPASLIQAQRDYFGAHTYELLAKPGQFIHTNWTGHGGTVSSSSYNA
# Chain of Mitogen-activated protein kinase 7 (Homo sapiens) (Q13164 whole entry, looked up, the tested form may be a part): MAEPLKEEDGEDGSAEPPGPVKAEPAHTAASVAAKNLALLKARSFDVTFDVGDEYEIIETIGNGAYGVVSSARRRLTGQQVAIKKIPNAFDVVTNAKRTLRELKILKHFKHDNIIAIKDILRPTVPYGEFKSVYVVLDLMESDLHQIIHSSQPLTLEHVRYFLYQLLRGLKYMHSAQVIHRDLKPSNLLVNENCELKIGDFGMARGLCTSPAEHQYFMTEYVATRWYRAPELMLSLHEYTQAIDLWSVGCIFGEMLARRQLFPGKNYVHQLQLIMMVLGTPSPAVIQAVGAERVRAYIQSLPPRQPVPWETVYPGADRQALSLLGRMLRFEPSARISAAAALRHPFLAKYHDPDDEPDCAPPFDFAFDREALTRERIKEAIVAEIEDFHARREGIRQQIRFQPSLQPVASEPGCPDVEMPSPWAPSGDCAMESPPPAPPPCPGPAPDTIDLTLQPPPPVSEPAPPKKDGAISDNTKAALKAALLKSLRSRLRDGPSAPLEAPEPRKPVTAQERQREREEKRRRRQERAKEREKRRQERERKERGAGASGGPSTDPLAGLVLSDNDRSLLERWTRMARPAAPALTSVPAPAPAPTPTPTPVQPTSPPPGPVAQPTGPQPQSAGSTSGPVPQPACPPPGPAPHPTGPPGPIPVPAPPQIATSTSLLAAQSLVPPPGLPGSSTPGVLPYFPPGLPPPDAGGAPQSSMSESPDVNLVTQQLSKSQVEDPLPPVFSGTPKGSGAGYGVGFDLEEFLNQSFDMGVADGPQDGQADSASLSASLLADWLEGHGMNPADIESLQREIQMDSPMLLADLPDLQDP
# Chain of NAD(+) hydrolase SARM1 (Homo sapiens) (Q6SZW1 whole entry, looked up): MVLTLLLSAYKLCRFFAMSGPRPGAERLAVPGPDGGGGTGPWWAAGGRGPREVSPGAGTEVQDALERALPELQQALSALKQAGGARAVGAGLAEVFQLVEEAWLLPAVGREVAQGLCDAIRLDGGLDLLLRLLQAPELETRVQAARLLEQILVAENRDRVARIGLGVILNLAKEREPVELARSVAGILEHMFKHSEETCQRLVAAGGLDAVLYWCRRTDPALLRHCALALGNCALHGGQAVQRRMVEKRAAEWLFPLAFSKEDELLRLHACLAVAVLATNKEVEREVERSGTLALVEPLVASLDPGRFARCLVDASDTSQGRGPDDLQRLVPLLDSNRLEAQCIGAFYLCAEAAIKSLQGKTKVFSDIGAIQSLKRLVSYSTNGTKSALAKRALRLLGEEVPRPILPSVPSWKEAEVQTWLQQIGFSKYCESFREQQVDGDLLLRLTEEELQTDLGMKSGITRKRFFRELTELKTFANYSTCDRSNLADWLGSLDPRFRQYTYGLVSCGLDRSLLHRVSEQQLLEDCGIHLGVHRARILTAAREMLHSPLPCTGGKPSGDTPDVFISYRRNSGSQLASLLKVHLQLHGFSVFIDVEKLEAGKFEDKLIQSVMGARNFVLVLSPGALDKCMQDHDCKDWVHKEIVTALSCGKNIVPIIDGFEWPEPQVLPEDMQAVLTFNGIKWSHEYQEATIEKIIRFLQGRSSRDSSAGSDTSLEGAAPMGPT
# Chain of ATP-dependent translocase ABCB1 (Homo sapiens) (P08183 whole entry, looked up): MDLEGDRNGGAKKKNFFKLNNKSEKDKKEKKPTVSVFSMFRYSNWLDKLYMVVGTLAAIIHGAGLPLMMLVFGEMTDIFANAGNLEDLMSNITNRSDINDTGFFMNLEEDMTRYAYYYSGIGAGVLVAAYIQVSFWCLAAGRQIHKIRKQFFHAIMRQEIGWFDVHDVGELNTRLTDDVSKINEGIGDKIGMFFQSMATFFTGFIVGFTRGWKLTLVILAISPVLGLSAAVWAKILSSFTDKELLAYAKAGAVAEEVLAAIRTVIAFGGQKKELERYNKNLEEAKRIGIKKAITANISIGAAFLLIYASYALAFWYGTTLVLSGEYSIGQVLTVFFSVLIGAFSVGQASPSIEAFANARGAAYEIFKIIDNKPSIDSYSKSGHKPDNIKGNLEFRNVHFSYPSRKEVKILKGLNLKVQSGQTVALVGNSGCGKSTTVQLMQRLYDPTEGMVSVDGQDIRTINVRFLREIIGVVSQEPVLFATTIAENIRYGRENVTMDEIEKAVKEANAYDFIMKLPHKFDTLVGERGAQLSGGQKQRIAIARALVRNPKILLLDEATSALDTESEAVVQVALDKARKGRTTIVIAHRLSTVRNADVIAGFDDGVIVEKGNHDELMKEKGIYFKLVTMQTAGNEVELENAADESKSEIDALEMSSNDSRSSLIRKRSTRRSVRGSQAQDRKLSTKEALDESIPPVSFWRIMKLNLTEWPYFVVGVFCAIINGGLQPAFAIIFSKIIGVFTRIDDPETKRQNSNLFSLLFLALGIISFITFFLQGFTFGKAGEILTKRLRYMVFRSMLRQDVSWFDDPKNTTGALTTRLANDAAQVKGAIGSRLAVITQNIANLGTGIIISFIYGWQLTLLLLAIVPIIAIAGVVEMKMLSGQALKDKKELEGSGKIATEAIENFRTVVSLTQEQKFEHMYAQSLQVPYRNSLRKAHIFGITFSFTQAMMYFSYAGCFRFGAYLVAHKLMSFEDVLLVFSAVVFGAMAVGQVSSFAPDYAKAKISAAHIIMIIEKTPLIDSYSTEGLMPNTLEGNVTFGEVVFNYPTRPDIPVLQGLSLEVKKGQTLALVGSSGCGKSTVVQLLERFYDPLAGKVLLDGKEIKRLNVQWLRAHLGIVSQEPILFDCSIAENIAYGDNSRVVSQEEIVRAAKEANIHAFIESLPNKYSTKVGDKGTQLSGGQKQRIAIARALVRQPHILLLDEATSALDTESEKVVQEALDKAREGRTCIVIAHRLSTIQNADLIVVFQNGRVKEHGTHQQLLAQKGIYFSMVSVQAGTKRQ
smiles,measurement,setting,value
CC(C)=CCc1c(O)cc2occ(-c3ccc4c(c3)OCO4)c(=O)c2c1O,inhibition,[1],-0.247% (inactive)
same,luciferase signal,[2],104 AU (inactive)
CC(=O)NC(CC(C)C)C(=O)O (configuration not stated),inhibition,[1],4.75% (inactive)
same,remaining NAD,[3],10 nM (inactive)
CC[C@H]1OC(=O)[C@H](C)C(=O)[C@H](C)[C@@H](O[C@@H]2O[C@H](C)C[C@H](N(C)C)[C@H]2O)[C@](C)(OC)C[C@@H](C)C(=O)[C@H](C)[C@H]2N(CCCCn3cnc(-c4cccnc4)c3)C(=O)O[C@]12C,inhibition,[1],-10.3% (inactive)
same,remaining NAD,[3],10 nM (inactive)
same,luciferase signal,[2],48 AU (inactive)
CO/N=C(\C(=O)N[C@@H]1C(=O)N2C(C(=O)O)=C(CSc3nc(=O)c(O)nn3C)CSC12)c1csc(N)n1 (some centres not stated),period change,[4],0.08 h (inactive)
same,inhibition,[1],-13.8% (inactive)
same,fold change,[5]; [19],1.02 (inactive)
same,fold change,[5]; [20],1.74
same,cell count,[5]; [21],10200
same,cell count,[5]; [22],9980
same,z-score,[6],0.175 (inactive)
NC[C@@H]1O[C@H](O[C@H]2[C@@H](O)[C@H](O[C@@H]3[C@@H](O)[C@H](N)C[C@H](N)[C@H]3O[C@H]3O[C@H](CO)[C@@H](O)[C@H](O)[C@H]3N)O[C@@H]2CO)[C@H](N)[C@@H](O)[C@@H]1O,inhibition,[1],-8.11% (inactive)
same,remaining NAD,[3],10 nM (inactive)
same,luciferase signal,[2],80 AU (inactive)
CCCCCC(=O)O[C@]1(C(C)=O)CC[C@H]2[C@@H]3CCC4=CC(=O)CC[C@]4(C)[C@H]3CC[C@@]21C,inhibition,[1],-2.17% (inactive)
same,remaining NAD,[3],10 nM (inactive)
same,luciferase signal,[2],44 AU (inactive)
C=C(C)[C@@H]1CC[C@]2(CO)CC[C@]3(C)[C@H](CC[C@@H]4[C@@]5(C)CC[C@H](O)C(C)(C)[C@@H]5CC[C@]43C)[C@@H]12,parasite load remaining,[7],104% (inactive)
same,viability,[7],78.6%
same,inhibition,[1],1.58% (inactive)
same,fold change,[5]; [19],0.941 (inactive)
same,fold change,[5]; [20],0.65
same,cell count,[5]; [21],8530
same,cell count,[5]; [22],9060
same,luciferase signal,[2],44 AU (inactive)
CC(=O)[C@@]1(O)CC[C@H]2[C@@H]3C=C(Cl)C4=CC(=O)[C@@H]5C[C@@H]5[C@]4(C)[C@H]3CC[C@@]21C,inhibition,[1],3.58% (inactive)
same,remaining NAD,[3],10 nM (inactive)
same,luciferase signal,[2],32 AU (inactive)
CCc1cn([C@H]2C[C@H](O)[C@@H](CO)O2)c(=O)[nH]c1=O,inhibition,[1],-4.52% (inactive)
same,remaining NAD,[3],10 nM (inactive)
same,luciferase signal,[2],64 AU (inactive)
COc1ccc(C(C)=O)c(OC)c1,inhibition,[1],-3.95% (inactive)
same,luciferase signal,[2],76 AU (inactive)
NC[C@H]1O[C@H](O[C@H]2[C@H](O[C@@H]3O[C@H](CO)[C@@H](O)[C@H]3O)[C@@H](O)[C@H](N)C[C@@H]2N)[C@H](N)[C@@H](O)[C@@H]1O,inhibition,[1],-2.01% (inactive)
same,remaining NAD,[3],10 nM (inactive)
same,luciferase signal,[2],40 AU (inactive)
CC1CCCC(C)N1NC(=O)c1ccc(Cl)c(S(N)(=O)=O)c1 (configuration not stated),inhibition,[8],16.7%
same,score,[9],1.67
same,rescue above control,[10],-10.1
same,cytochrome c release ratio,[11],0.96
same,inhibition of aggregation,[12],25.5%
same,glutamate uptake change,[13],-0.09%
same,inclusion score,[14],2
same,aggregation suppression score,[15],1.2
same,survival,[16],5.92 (inactive)
same,parasite load remaining,[7],92.4% (inactive) and 77.2% (inactive)
same,viability,[7],76.8% and 96.5%
same,inhibition,[1],6.91% (inactive)
same,fold change,[5]; [19],0.9 (inactive)
same,fold change,[5]; [20],4.97
same,cell count,[5]; [21],7530
same,cell count,[5]; [22],8360
CC12CC[C@H](CC1=O)C2(C)C,parasite load remaining,[7],74.1% (inactive) and 58.3% (inactive)
same,viability,[7],75% and 94.1%
same,inhibition,[1],13.3% (inactive)
same,fold change,[5]; [19],0.849 (inactive)
same,fold change,[5]; [20],0.856
same,cell count,[5]; [21],10900
same,cell count,[5]; [22],12800
Nc1nc(N)c2nc(CNc3ccc(C(=O)N[C@@H](CCC(=O)O)C(=O)O)cc3)cnc2n1,inhibition,[1],-4.2% (inactive)
same,remaining NAD,[3],10 nM (inactive)
C[C@@H]1O[C@@H](OC[C@H]2O[C@@H](Oc3c(-c4ccc(OCCO)c(OCCO)c4)oc4cc(OCCO)cc(O)c4c3=O)[C@H](O)[C@@H](O)[C@@H]2O)[C@H](O)[C@H](O)[C@H]1O,inhibition,[1],-5.09% (inactive)
same,remaining NAD,[3],10 nM (inactive)
same,luciferase signal,[2],72 AU (inactive)
O=C(O)c1cc(O)c2c(c1)[C@H]([C@H]1c3cc(C(=O)O)cc(O)c3C(=O)c3c(O[C@@H]4O[C@H](CO)[C@@H](O)[C@H](O)[C@H]4O)cccc31)c1cccc(O[C@@H]3O[C@H](CO)[C@@H](O)[C@H](O)[C@H]3O)c1C2=O,inhibition,[1],6.02% (inactive)
same,remaining NAD,[3],11 nM (inactive)
same,luciferase signal,[2],76 AU (inactive)
CCCCC[C@@H](O)[C@H]1C(=O)O[C@H](C)[C@@H](O)/C=C/C=C/C=C/C=C/C=C(\C)[C@@H](O)C[C@H](O)C[C@H](O)C[C@H](O)C[C@H](O)C[C@H](O)C[C@@H]1O,inhibition,[1],6.12% (inactive)
same,fold change,[5]; [19],1.04 (inactive)
same,fold change,[5]; [20],1.06
same,cell count,[5]; [21],6150
same,cell count,[5]; [22],5900
same,luciferase signal,[2],72 AU (inactive)
C=C1C[C@]23C[C@@]1(O)CC[C@H]2[C@@]12C=C[C@H](O)[C@@](C)(C(=O)O1)[C@H]2[C@@H]3C(=O)O,survival,[16],1.25 (inactive)
same,parasite load remaining,[7],101% (inactive)
same,viability,[7],80.4%
same,inhibition,[1],-0.284% (inactive)
same,fold change,[5]; [19],0.973 (inactive)
same,fold change,[5]; [20],0.674
same,cell count,[5]; [21],8110
same,cell count,[5]; [22],8340
same,luciferase signal,[2],40 AU (inactive)
C1CCN2C[C@@H]3C[C@H](CN4CCCC[C@@H]34)[C@H]2C1,parasite load remaining,[7],83.5% (inactive)
same,viability,[7],82.9%
same,inhibition,[1],11% (inactive)
same,fold change,[5]; [19],0.85 (inactive)
same,fold change,[5]; [20],3.93
same,cell count,[5]; [21],10700
same,cell count,[5]; [22],12500
same,luciferase signal,[2],68 AU (inactive)
CC(C)C[C@@H]1NC(=O)[C@H](CCCN)NC(=O)[C@H](C(C)C)NC(=O)[C@H](Cc2ccc(O)cc2)N[C@@H](CCC(=O)O)C(=O)N[C@@H](CC(N)=O)C(=O)[C@@H](Cc2ccccc2)NC(=O)[C@H](Cc2ccccc2)NC(=O)[C@@H]2CCCN2C(=O)[C@@H](Cc2ccccc2)NC1=O,inhibition,[1],2.66% (inactive)
same,remaining NAD,[3],10 nM (inactive)
C[C@@H]1C[C@H]2[C@@H]3C[C@H](F)C4=CC(=O)C=C[C@]4(C)[C@@]3(F)[C@@H](O)C[C@]2(C)[C@@]1(O)C(=O)COC(=O)C(C)(C)C,inhibition,[1],8.08% (inactive)
same,z-score,[17]; [23],0.627 (inactive)
same,z-score,[17]; [24],0.671
same,remaining NAD,[3],10 nM (inactive)
CC(C)CCC[C@@H](C)[C@H]1CC[C@H]2C3=CC[C@H]4C[C@@H](O)CC[C@]4(C)[C@H]3CC[C@]12C,inhibition,[1],4.86% (inactive)
same,luciferase signal,[2],56 AU (inactive)
CC1=CC(=O)C2=C(C)CC[C@@H]3[C@H](OC(=O)[C@H]3C)[C@@H]12,survival,[16],21.9 (inactive)
same,parasite load remaining,[7],69.2% (inactive)
same,viability,[7],75.3%
same,inhibition,[1],-50% (inactive)
same,fold change,[5]; [19],0.934 (inactive)
same,fold change,[5]; [20],0.653
same,cell count,[5]; [21],9100
same,cell count,[5]; [22],9750
same,luciferase signal,[2],76 AU (inactive)
CN[C@@H]1[C@H](O[C@H]2[C@H](O[C@H]3[C@H](O)[C@@H](O)[C@H](N=C(N)N)[C@@H](O)[C@@H]3N=C(N)N)O[C@@H](C)[C@]2(O)CO)O[C@@H](CO)[C@H](O)[C@H]1O,inhibition,[1],-14.8% (inactive)
same,remaining NAD,[3],10 nM (inactive)
same,luciferase signal,[2],68 AU (inactive)
C[C@H]1[C@H]2CC[C@H]3[C@@H]4CC=C5C[C@@H](N(C)C)CC[C@]5(C)[C@H]4CC[C@]23CN1C,fluorescence slope change,[18],56.7% (active)
same,survival,[16],4.83 (inactive)
same,parasite load remaining,[7],168% (inactive) and 68.7% (inactive)
same,viability,[7],102% and 76.1%
same,inhibition,[1],13.8% (inactive)
same,fold change,[5]; [19],0.82 (inactive)
same,fold change,[5]; [20],1.54
same,cell count,[5]; [21],8300
same,cell count,[5]; [22],10100
same,luciferase signal,[2],40 AU (inactive)
CN1[C@@H]2CC[C@H]1CC(OC(c1ccccc1)c1ccccc1)C2 (some centres not stated),inhibition,[1],13.6% (inactive)
same,z-score,[17]; [23],-0.23 (inactive)
same,z-score,[17]; [24],0.0522
same,luciferase signal,[2],52 AU (inactive)
